This excerpt belongs to a sample that is enriched for hits.
IL-1B inflam inh: inflammasome signaling inhibition, IL-1 beta readout | THP-1 LPS/ATP IL-1B secretion, AlphaLISA, 16 h; active compounds read low | actives 4.7% (n = 360,000) | activity change, % at 57.5 µM; in the data active = activity change below about -50%; inconclusive = mostly about -30% to -49%
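THP-1 cells pretreated 1 hr with compounds (up to 57.5 uM final), then stimulated with LPS (250 ng/mL final) plus ATP (1.25 mM final); secreted IL-1B measured by AlphaLISA after 16 hr, decreased signal indicating inhibition.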
DT40 TDP1 no CPT: qHTS for Inhibitors of human tyrosyl-DNA phosphodiesterase 1 (TDP1): qHTS in cells in absence of CPT. Potency, µM (series often up to 46.2 µM), without a hit: at the highest dose activity change, negative = growth inhibition, hits mostly inhibitors. actives 15% (n = 420,000). AID 686978, 2013. DT40 Tdp1-/- hTDP1 cells, no CPT, ATP luminescence, 48 h; also: potency is read from the fitted curve at half-maximal effect; nearly all actives have a fitted effect of over 55% in size
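Compound effects on proliferation are scored in DT40 Tdp1-/-;hTDP1 cells in the absence of CPT. ATP levels (CellTiter-Glo luminescence) are recorded after a ≥48 hr, 37 °C incubation.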
12-LOX inh: blocks human arachidonate 12S-lipoxygenase. P18054. purified 12hLO, xylenol orange hydroperoxide absorbance. Potency, µM (top dose mostly 108 µM), for the others: top-dose activity change, negative = inhibition, most hits filed as inhibitors. actives 1.1% (n = 580,000). AID 1671190; also: potency is read from the fitted curve at half-maximal effect
Target sequence (P18054 whole entry, looked up): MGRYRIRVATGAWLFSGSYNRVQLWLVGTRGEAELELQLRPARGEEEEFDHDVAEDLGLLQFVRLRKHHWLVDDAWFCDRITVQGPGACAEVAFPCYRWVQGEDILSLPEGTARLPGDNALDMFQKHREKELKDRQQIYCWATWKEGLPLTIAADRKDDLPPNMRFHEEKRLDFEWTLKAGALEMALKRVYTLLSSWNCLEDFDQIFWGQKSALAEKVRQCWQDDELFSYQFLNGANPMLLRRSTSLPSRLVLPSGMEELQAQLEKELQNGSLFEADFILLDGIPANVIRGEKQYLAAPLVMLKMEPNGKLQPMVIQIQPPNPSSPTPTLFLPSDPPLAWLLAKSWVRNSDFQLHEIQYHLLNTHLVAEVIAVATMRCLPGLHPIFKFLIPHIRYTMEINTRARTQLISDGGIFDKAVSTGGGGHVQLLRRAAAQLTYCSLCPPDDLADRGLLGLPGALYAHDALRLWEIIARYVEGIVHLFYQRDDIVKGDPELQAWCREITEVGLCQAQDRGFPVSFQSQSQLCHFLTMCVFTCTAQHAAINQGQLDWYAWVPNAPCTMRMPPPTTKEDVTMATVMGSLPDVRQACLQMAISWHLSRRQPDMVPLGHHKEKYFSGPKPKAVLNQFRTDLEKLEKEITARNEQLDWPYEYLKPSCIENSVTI
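Purified human 12hLO at 150 nM in 25 mM Hepes, 0.01% Triton X-100, pH 7.0, preincubated 15 min at room temperature with compound. Reaction started with 40 uM arachidonic acid, 30 min at room temperature. Hydroperoxide measured by Fe-xylenol orange, 573/405 nm absorbance ratio.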
DT40 TDP1 CPT: growth inhibition of DT40 Tdp1-/-;hTDP1 cells with camptothecin (screen for TDP1 inhibitors) | chicken DT40 Tdp1-/-;hTDP1 cells + 20 nM CPT, ATP luminescence, 48 h | Potency, µM (doses to about 46.2 µM), for inactives: at the top dose activity change, negative = growth inhibition, most hits filed as inhibitors | actives 12% (n = 420,000); also: potency is read from the fitted curve at half-maximal effect; nearly all actives have a fitted effect of over 55% in size
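Chicken DT40 Tdp1-/- cells stably complemented with human TDP1 were seeded at 400 cells/well in medium containing 20 nM camptothecin, exposed to pin-transferred compounds, and grown at 37 °C for at least 48 hr. Viability was read as ATP luminescence.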
HT1080-NT tox: kills 2HG-producing HT-1080-NT fibrosarcoma cells; Potency, µM (titrated, usually from 46.1 µM), inactives show at the top dose activity, negative = less viability, hits mostly cytotoxic; AID 686970; HT-1080-NT fibrosarcoma viability, CellTiter-Glo ATP luminescence, 48 h; actives 1.6% (n = 360,000);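 also: NT is the 2HG producing partner of a matched IDH1 knockdown line; potency is read from the fitted curve at half-maximal effect; 0% = DMSO-treated cells and -100% = media-only wells without cells; nearly all actives have a fitted effect of over 55% in size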
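750 cells/well, RPMI + 5% FBS; 2 h settle, compound pin-transfer, 48 h at 37 degrees C. CellTiter-Glo 10 min RT, luminescence. Normalized to DMSO and media-only wells.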
HT1080 IDH1KD tx: kills HT-1080 cells with IDH1 knockdown; HT-1080 IDH1 knockdown viability, ATP luminescence, 48 h; Potency, µM (top dose mostly 46.1 µM), inactives show at the highest dose activity, negative = toxicity, most hits filed as cytotoxic; actives 2% (n = 360,000); AID 686971;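 also: potency is read from the fitted curve at half-maximal effect; 0% = DMSO wells and -100% = cell-free medium wells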
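% activity derives from luminescence (CellTiter-Glo), normalised to DMSO and no-cell wells. HT-1080-IDH1KD cells, 750/well, had 48 h compound exposure at 37 °C.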
* hit, by the source's call; ? = inconclusive; nt = no result shown; [ ] = another dose, or the depositor's remark. Unless noted, calls follow the shape of the dose curve; as a rule, active = well fitted curve in the direction sought with a large enough effect; inconclusive = small, poorly fitted or top-dose-only effect, or another doubt; inactive = no such curve, though single readings can be large; an effect the other way counts as inactive or inconclusive. Unless noted, % is scaled to controls: 0 for no effect and ±100 for the full control effect.

SMILES | IL-1B inflam inh | DT40 TDP1 no CPT | 12-LOX inh | DT40 TDP1 CPT | HT1080-NT tox | HT1080 IDH1KD tx
Cc1ccc2[nH]c(=O)c(CN(CCCN3CCOCC3)C(=O)Nc3ccc(Cl)cc3)cc2c1 | -2 | 16µM* | 34% | 15µM* | 11% | 0%
COc1ccc(Cl)c2sc(N(CCN(C)C)C(=O)c3ccc4c(c3)OCCO4)nc12 | -96* | ? | ? | ? | -25% | -13%
CCOC(=O)c1cnc2ccc(OCC)cc2c1NCCCN1CCOCC1 | -53* | 18µM* | 5% | 18µM* | -1% | -5%
COc1ccc(C2Cn3nnc(-c4noc(-c5ccc(Cl)cc5OC)n4)c3CO2)cc1 (stereo unspecified) | nt | nt | 2% | nt | nt | nt
Cc1cccc(OCCc2noc(C3CCCCN3S(=O)(=O)c3cn(C)cn3)n2)c1 (stereo unspecified) | nt | nt | 40% | nt | nt | nt
COc1ccc(-c2cc(C(=O)N3CCN(S(=O)(=O)c4ccccc4)CC3)[nH]n2)cc1 | -27 | ? | ? | 21µM* | -1% | -8%
CCC/C(=N\N=C(/CCC)c1ccccc1)c1ccccc1 | nt | nt | -2% | nt | nt | nt
Cc1cc(-c2ccccc2)nc(Oc2ccc(C(C)(C)C)cc2)c1S(C)(=O)=O | -16 | 21µM* | 8% | ? | -17% | -20%
Cc1oc(-c2ccccc2NS(C)(=O)=O)nc1CN(C)Cc1ccc(Cl)cc1 | nt | 21µM* | -2% | -5%[9.04 µM] | nt | nt
O=S(=O)(/C(=C/c1ccc2ccccc2c1)c1nc2ccccc2[nH]1)c1ccccc1 | nt | nt | 2% | nt | nt | nt
Cc1cccc(NC(=O)c2c(C)cc(C)nc2SCC(=O)c2ccccc2)c1 | nt | 16µM* | 5% | ? | nt | nt
Cn1cnnc1-c1ccc(NS(=O)(=O)c2ccc3c(c2)CCC3)cc1 | nt | nt | 28µM* | nt | nt | nt
COc1ccc(C(=O)N(Cc2ccco2)Cc2ccccc2F)cc1Cl | nt | 16µM* | ? | 21µM* | nt | nt
O=C(COc1ccc2c(=O)c(Oc3ccc(F)cc3)coc2c1)Nc1ccccc1Br | nt | nt | -1% | nt | nt | nt
CCOC(=O)C1(Cc2ccccc2C(F)(F)F)CCN(Cc2ccc(COC)o2)CC1 | ? | 8.2µM* | -9% | 9.2µM* | ? | ?
O=c1[nH]c2ccccc2nc1-c1ccccc1 | 20 | -1% | -5% | 20% | -4% | 11%
CN1CCN(C(=O)N2CCn3nc(CN4CCC(CO)CC4)cc3C2)CC1 | nt | nt | 42% | nt | nt | nt
O=c1[nH]c(/C=C/c2ccccc2Cl)nc2ccccc12 | -3 | ? | ? | 16µM* | -3% | -1%
CCC(CO)NS(=O)(=O)c1cc(C)c(Br)cc1Cl (stereo unspecified) | nt | nt | 17% | nt | nt | nt
O=C(COc1ccc(Br)cc1)NNC(=S)NC(=O)c1ccccc1[N+](=O)[O-] | 30 | 21µM* | ? | ? | -24% | -29%
Cc1cc(Br)cn2c(Cc3ccccc3)c(-c3cccc(Br)c3)nc12 | 7 | ? | ? | ? | 1% | -3%
CCOc1ccc2nc(N3CCC(C(=O)N4CCN(C5CCCCC5)CC4)CC3)sc2c1 | -1 | ? | 10%[57.4 µM] | 8.2µM* | -1% | 2%
COc1ccc(/C=C2\SC(=S)N(CCCC(=O)N3CCN(C)CC3)C2=O)cc1OC | 15 | -10% | -17% | -25% | 3% | 0%
CCN1CCN(c2ccc(S(=O)(=O)N3CCCCC3)cc2NC(=O)c2sccc2C)CC1 | -26 | 23µM* | ? | ? | 0% | -3%
COc1ccc2c(=O)c3c(=O)n(CCc4ccccc4)c(C)nc3oc2c1 | nt | -20% | 111% | 12% | 11% | 13%
SMILES | IL-1B inflam inh | DT40 TDP1 no CPT | 12-LOX inh | DT40 TDP1 CPT | HT1080-NT tox | HT1080 IDH1KD tx
COc1ccc(NC(=O)Cc2cc(OC)c(OC)c(OC)c2)cc1NS(C)(=O)=O | nt | nt | 9% | nt | nt | nt
CNC(=O)CCn1ncc2cc(OC3CCc4cccc(-c5cccnc5OC)c43)ccc21 (stereo unspecified) | nt | nt | 8% | nt | nt | nt
CCn1ncc(N2CCC(NC(=O)CC3CCCC3)CC2)cc1=O | nt | nt | -6% | nt | nt | nt
Cc1nc(-c2ccc(Cl)cc2)sc1CCNC(=O)Cc1ccc(F)cc1 | nt | 15µM* | -24% | 16µM* | nt | nt
COc1ccc(-c2c(C(F)(F)F)[nH]n3c(=O)cc(-c4ccccc4)nc23)cc1 | nt | ? | 11µM* | ? | 4% | ?
CC(C)NC(=O)N1CCC2(CC1)CC(N(Cc1ccc(F)cc1)C1CC1)CCO2 (stereo unspecified) | nt | nt | 16% | nt | nt | nt
COc1cccc(CNC(=O)Cc2ccc(-n3c(=O)[nH]c4ccccc4c3=O)cc2)c1 | 24 | 3.3µM* | -1% | 4.6µM* | ? | ?
O=C(Cn1c(=O)n(-c2ccc(Cl)cc2)c(=O)c2sc3ccccc3c21)NC1CCCC1 | nt | 18µM* | -19% | 13µM* | nt | nt
Cc1ccccc1N1C(=O)CC(c2c[nH]c3ccccc23)C1=O (stereo unspecified) | 0 | -14% | -16% | -7% | -7% | -11%
Cc1c(N=C2NN=C(c3c[nH]c4ccccc34)CS2)c(=O)n(-c2ccccc2)n1C | 2 | 3% | -1% | -3% | -6% | -2%
COc1cc(Cl)c(C)cc1-n1cc(C(=O)c2cc(Cl)ccc2O)cc(C#N)c1=O | nt | nt | -2% | nt | nt | nt
NC(=O)c1cccc2[nH]c([C@H]3CCN(Cc4ccccn4)C3)nc12 | nt | nt | 69%[176 µM] | nt | nt | nt
O=C(CCNS(=O)(=O)c1cccs1)N1CCN(c2cccc(Cl)c2)CC1 | -12 | ? | -5% | ? | -18% | 0%
COC1=CC(=O)c2c(ccc3ncnc(N)c23)C1=O | -112* | 0.29µM* | ? | 0.21µM* | 4.1µM* | 2.9µM*
COc1cc(C(=O)Nc2ccc3oc(=O)ccc3c2)cc(OC)c1OC | nt | nt | -4% | nt | nt | nt
Cc1ccccc1CN1C(=O)C(O)(CC(=O)c2cccc(Br)c2)c2ccccc21 (stereo unspecified) | nt | 5.2µM* | -6% | -81% | nt | nt

Bioassay records: PubChem, National Center for Advancing Translational Sciences (NCATS)
